PubChem BioAssay AID1159580 (chemical genetic matrix, 2015)
The campaign covered roughly 5,500 compounds. About 2,000 (36%) were called active. Not shown: some 18% with an inconclusive outcome. Cut-off read from the data, not from the text of the source: active = normalized growth mostly below about 0.91 (no sharp cut-off); inconclusive = no clear call, values can overlap the other calls; inactive = mostly above about 0.92. This is one part of the list.

Experiment: chemical genetic growth profiling, strain panel (AID 1159580);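 note: tested at 20 µM; growth read once vehicle control cultures reached saturation at 30 °C; 1 = growth at the plate median or of vehicle wells; lower values mean less growth of the strain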
Conditions: S. cerevisiae deletion strains, growth OD

Measured: normalized growth

CC(=O)O[C@@H]1CC2C(C)(C)C=CC(=O)[C@]2(C)C2CC[C@@]3(C)[C@H](c4ccoc4)OC(=O)C4OC43[C@@]21C (some centres not stated)
inactive: locus YAL021C, strain ccr4, stronger effect = lower value 0.985 | locus YAL026C, strain drs2, stronger effect = lower value 1 | locus YAL030W, strain snc1, stronger effect = lower value 0.999 | locus YBL061C, strain skt5, stronger effect = lower value 1 | locus YBR009C, strain hhf1, stronger effect = lower value 1 | locus YBR021W, strain FUR4, stronger effect = lower value 1.04 | locus YBR023C, strain chs3, stronger effect = lower value 0.988 | locus YBR171W, strain sec66, stronger effect = lower value 1.01 | locus YBR229C, strain ROT2, stronger effect = lower value 1.01 | locus YBR231C, strain swc5, stronger effect = lower value 1.01 | locus YBR279W, strain paf1, stronger effect = lower value 1 | locus YCL011C, strain gbp2, stronger effect = lower value 0.998 | locus YCL016C, strain dcc1, stronger effect = lower value 1 | locus YCL029C, strain bik1, stronger effect = lower value 1 | locus YCL061C, strain MRC1, stronger effect = lower value 0.998 | locus YCL069W, strain vba3, stronger effect = lower value 0.992 | locus YCR088W, strain abp1, stronger effect = lower value 0.994 | locus YDL005C, strain med2, stronger effect = lower value 0.987 | locus YDL035C, strain GPR1, stronger effect = lower value 1.03 | locus YDL040C, strain nat1, stronger effect = lower value 0.986 | locus YDL074C, strain BRE1, stronger effect = lower value 1.03 | locus YDL101C, strain DUN1, stronger effect = lower value 1.01 | locus YDL134C, strain PPH21, stronger effect = lower value 1.02 | locus YDL185W, strain tfp1, stronger effect = lower value 0.984 | locus YDL192W, strain arf1, stronger effect = lower value 1 | locus YDR001C, strain nth1, stronger effect = lower value 0.995 | locus YDR069C, strain doa4, stronger effect = lower value 0.985 | locus YDR101C, strain arx1, stronger effect = lower value 1 | locus YDR137W, strain rgp1, stronger effect = lower value 0.974 | locus YDR159W, strain sac3, stronger effect = lower value 0.988 | locus YDR162C, strain NBP2, stronger effect = lower value 1.04 | locus YDR195W, strain ref2 1 | locus YDR297W, strain sur2, stronger effect = lower value 0.994 | locus YDR318W, strain mcm21, stronger effect = lower value 1.01 | locus YDR334W, strain swr1, stronger effect = lower value 1.01 | locus YDR335W, strain msn5, stronger effect = lower value 0.997 | locus YDR388W, stronger effect = lower value 1 | locus YDR392W, strain spt3, stronger effect = lower value 0.963 | locus YDR502C, strain sam2, stronger effect = lower value 0.991 | locus YEL003W, strain gim4, stronger effect = lower value 0.984 | locus YEL037C, strain rad23, stronger effect = lower value 0.998 | locus YEL061C, strain CIN8 (second series), stronger effect = lower value 0.995 | locus YER015W, strain faa2, stronger effect = lower value 1 | locus YER016W, strain bim1, stronger effect = lower value 0.993 | locus YER110C, stronger effect = lower value 1 | locus YER111C, strain swi4, stronger effect = lower value 1 | locus YER155C, strain BEM2 (second series), stronger effect = lower value 0.996 | locus YER155C, strain BEM2, stronger effect = lower value 1.01 | locus YER167W, strain BCK2, stronger effect = lower value 1.03 | locus YFR010W, strain ubp6, stronger effect = lower value 1.04 | locus YGL078C, strain dbp3, stronger effect = lower value 0.986 | locus YGL086W, strain mad1, stronger effect = lower value 1 | locus YGL167C, strain pmr1, stronger effect = lower value 0.991 | locus YGL173C, strain kem1, stronger effect = lower value 0.996 | locus YGL227W, strain vid30, stronger effect = lower value 0.992 | locus YGL240W, strain doc1, stronger effect = lower value 0.983 | locus YGL248W, strain PDE1, stronger effect = lower value 1.02 | locus YGL253W, strain hxk2, stronger effect = lower value 0.977 | locus YGR135W, strain pre9, stronger effect = lower value 0.987 | locus YGR229C, strain SMI1, stronger effect = lower value 1.04 | locus YGR252W, strain gcn5, stronger effect = lower value 0.994 | locus YHR013C, strain ard1, stronger effect = lower value 1.01 | locus YHR027C, strain rpn1, stronger effect = lower value 1 | locus YHR030C, strain SLT2, stronger effect = lower value 1.01 | locus YHR079C, strain IRE1 (second series), stronger effect = lower value 1 | locus YHR094C, strain hxt1, stronger effect = lower value 0.995 | locus YHR129C, strain ARP1, stronger effect = lower value 1.02 | locus YHR142W, strain chs7, stronger effect = lower value 0.987 | locus YHR200W, strain rpn10, stronger effect = lower value 0.998 | locus YIL066C, strain RNR3, stronger effect = lower value 1.02 | locus YIL073C, strain SPO22, stronger effect = lower value 1.03 | locus YIL125W, strain kgd1, stronger effect = lower value 1.01 | locus YIR030C, strain dcg1, stronger effect = lower value 0.996 | locus YJL092W, strain hpr5, stronger effect = lower value 1 | locus YJL095W, strain BCK1 (second series), stronger effect = lower value 1 | locus YJL095W, strain BCK1, stronger effect = lower value 1.01 | locus YJL115W, strain asf1, stronger effect = lower value 1 | locus YJL129C, strain trk1, stronger effect = lower value 0.994 | locus YJL134W, strain LCB3, stronger effect = lower value 1.01 | locus YJL154C, strain vps35, stronger effect = lower value 0.999 | locus YJL164C, strain tpk1, stronger effect = lower value 0.996 | locus YJL166W, strain qcr8, stronger effect = lower value 0.992 | locus YJL168C, strain set2, stronger effect = lower value 1 | locus YJL187C, strain SWE1 (second series), stronger effect = lower value 1.01 | locus YJL187C, strain SWE1, stronger effect = lower value 1 | locus YJR043C, strain POL32, stronger effect = lower value 1.03 | locus YJR075W, strain HOC1, stronger effect = lower value 1.02 | locus YKL068W, stronger effect = lower value 1 | locus YKL085W, strain MDH1 (second series), stronger effect = lower value 1 | locus YKL085W, strain MDH1, stronger effect = lower value 1 | locus YKL160W, strain elf1, stronger effect = lower value 0.997 | locus YKL190W, strain CNB1, stronger effect = lower value 1.02 | locus YKR001C, strain vps1, stronger effect = lower value 1 | locus YKR026C, strain gcn3, stronger effect = lower value 0.996 | locus YKR091W, strain srl3, stronger effect = lower value 1 | locus YLL001W, strain dnm1, stronger effect = lower value 1.01 | locus YLL026W, stronger effect = lower value 1 | locus YLL041C, strain sdh2, stronger effect = lower value 1 | locus YLR027C, strain aat2, stronger effect = lower value 0.997 | locus YLR039C, strain RIC1, stronger effect = lower value 1.05 | locus YLR058C, strain SHM2, stronger effect = lower value 1.03 | locus YLR102C, strain apc9, stronger effect = lower value 0.998 | locus YLR221C, strain rsa3, stronger effect = lower value 0.991 | locus YLR258W, strain gsy2, stronger effect = lower value 0.984 | locus YLR262C, strain YPT6 (second series), stronger effect = lower value 1 | locus YLR262C, strain YPT6, stronger effect = lower value 1.09 | locus YLR268W, strain sec22, stronger effect = lower value 1 | locus YLR320W, strain mms22, stronger effect = lower value 0.999 | locus YLR330W, strain CHS5, stronger effect = lower value 1.01 | locus YLR342W, strain FKS1 (second series), stronger effect = lower value 0.989 | locus YLR342W, strain FKS1, stronger effect = lower value 1 | locus YLR357W, strain rsc2, stronger effect = lower value 1.02 | locus YLR370C, strain arc18, stronger effect = lower value 0.999 | locus YLR371W, strain rom2, stronger effect = lower value 1.01 | locus YLR384C, strain iki3, stronger effect = lower value 1.01 | locus YLR418C, strain cdc73, stronger effect = lower value 0.973 | locus YML016C, strain PPZ1, stronger effect = lower value 1.02 | locus YML032C, strain rad52, stronger effect = lower value 1 | locus YML120C, strain ndi1, stronger effect = lower value 1 | locus YML124C, strain tub3, stronger effect = lower value 1 | locus YMR058W, strain fet3, stronger effect = lower value 1 | locus YMR078C, strain ctf18, stronger effect = lower value 0.985 | locus YMR125W, strain sto1, stronger effect = lower value 0.999 | locus YMR129W, stronger effect = lower value 0.99 | locus YMR205C, strain PFK2, stronger effect = lower value 0.996 | locus YMR223W, strain ubp8, stronger effect = lower value 0.997 | locus YMR231W, strain pep5, stronger effect = lower value 0.973 | locus YMR307W, strain GAS1, stronger effect = lower value 1.02 | locus YNL067W, strain RPL9B, stronger effect = lower value 1.02 | locus YNL071W, strain lat1, stronger effect = lower value 0.994 | locus YNL128W, strain TEP1, stronger effect = lower value 1.02 | locus YNL209W, strain ssb2, stronger effect = lower value 1.01 | locus YNL233W, strain BNI4, stronger effect = lower value 1.02 | locus YNL248C, strain rpa49, stronger effect = lower value 1.01 | locus YNL250W, strain rad50, stronger effect = lower value 0.989 | locus YNL271C, strain bni1, stronger effect = lower value 1 | locus YNL298W, strain CLA4, stronger effect = lower value 0.998 | locus YNL307C, strain MCK1, stronger effect = lower value 0.993 | locus YNL322C, strain KRE1 (second series), stronger effect = lower value 1 | locus YNR049C, strain mso1, stronger effect = lower value 1 | locus YNR052C, strain pop2, stronger effect = lower value 1 | locus YOL012C, strain htz1 0.75 | locus YOL147C, strain pex11, stronger effect = lower value 0.995 | locus YOR001W, strain rrp6, stronger effect = lower value 0.995 | locus YOR061W, strain CKA2, stronger effect = lower value 1.02 | locus YOR069W, strain VPS5, stronger effect = lower value 1.01 | locus YOR070C, strain gyp1, stronger effect = lower value 0.998 | locus YOR080W, strain dia2, stronger effect = lower value 0.993 | locus YOR083W, strain WHI5, stronger effect = lower value 1 | locus YOR106W, strain vam3, stronger effect = lower value 1.01 | locus YOR136W, strain idh2, stronger effect = lower value 1 | locus YOR144C, strain elg1, stronger effect = lower value 1.01 | locus YOR184W, strain ser1, stronger effect = lower value 1.01 | locus YOR265W, strain rbl2, stronger effect = lower value 0.997 | locus YOR270C, strain vph1, stronger effect = lower value 0.956 | locus YOR290C, strain snf2, stronger effect = lower value 0.968 | locus YOR316C, strain cot1, stronger effect = lower value 0.993 | locus YPL051W, strain arl3, stronger effect = lower value 1.03 | locus YPL055C, strain LGE1, stronger effect = lower value 1.03 | locus YPL078C, strain atp4, stronger effect = lower value 0.983 | locus YPL106C, strain sse1, stronger effect = lower value 1.02 | locus YPL240C, strain hsp82, stronger effect = lower value 0.998 | locus YPR119W, strain clb2, stronger effect = lower value 0.998 | locus YPR141C, strain kar3, stronger effect = lower value 0.998 | locus YPR163C, strain tif3, stronger effect = lower value 1.01 | locus YPR167C, strain met16, stronger effect = lower value 0.997 | strain wtn01, stronger effect = lower value 1.01
